# Source: PubChem BioAssay (NCI)
# The panel holds about 79,000 compounds, 15% with a hit somewhere; the sample as a whole holds those more often. Active and inactive are the calls of the source. Rule as the data show it: active = growth inhibition above about 70%; inactive = the rest.
# Tests used:
# [1] = NCI Yeast Anticancer Drug Screen. Data for the rad50 strain (AID 155);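 also: 0% = growth of vehicle-only cultures of the same strain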; details: S. cerevisiae rad50 strain growth inhibition; at 50.0 µM; stronger effect = higher value
# How it was run: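 Cells are treated with compound, grown, and their growth is then scored against vehicle-only cultures of the same repair-deficient yeast strain.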
# [2] = NCI Yeast Anticancer Drug Screen. Data for the mec2-1 strain (AID 157); details: S. cerevisiae mec2-1 strain, at 50.0 µM, stronger effect = higher value
# How it was run: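 Cells of the genetically defined mec2-1 yeast strain are incubated with test compound. Inhibition of growth is calculated against vehicle-treated controls.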
# [3] = NCI Yeast Anticancer Drug Screen. Data for the sgs1 mgt1 strain (AID 161);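 also: 0% = growth of cultures given vehicle only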; details: S. cerevisiae sgs1 mgt1 strain, at 50.0 µM, stronger effect = higher value
# How it was run: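 Read-out: growth inhibition vs vehicle controls. Cells: mutant yeast strain deficient in DNA damage repair.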
# [4] = NCI Yeast Anticancer Drug Screen. Data for the cln2 rad14 strain (AID 165);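 also: 0% = growth equal to vehicle treated cultures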; details: S. cerevisiae cln2 rad14 strain, at 50.0 µM, stronger effect = higher value
# How it was run: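 The screen exposed genetically defined yeast (cln2 rad14) to test compounds and scored growth inhibition relative to vehicle-treated controls.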
# [5] = NCI Yeast Anticancer Drug Screen. Data for the bub3 strain (AID 167); details: S. cerevisiae bub3 mutant strain, at 50.0 µM, stronger effect = higher value
# How it was run: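 Part of a panel of yeast mutants defective in DNA damage repair or cell cycle regulation. Each strain is grown with compound, and inhibition is calculated relative to solvent-treated cultures.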
# [6] = NCI Yeast Anticancer Drug Screen. Data for the mlh1 rad18 strain (AID 175); details: S. cerevisiae mlh1 rad18 strain growth inhibition; at 50.0 µM; stronger effect = higher value
# How it was run: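 Compound-treated yeast growth, normalised to vehicle controls. Strain bears defined DNA repair mutations.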
SMILES,growth inhibition [1],growth inhibition [2],growth inhibition [3],growth inhibition [4],growth inhibition [5],growth inhibition [6]
CSC(SC)=C1Sc2cccc(Cl)c2S1,1.65% (inactive),11.3% (inactive),29.2% (inactive),-14.7% (inactive),-15.1% (inactive),-13.8% (inactive)
COC(=O)c1cc(OC)nc(Cl)n1,3.9% (inactive),13.2% (inactive),1.45% (inactive),-37% (inactive),-11.9% (inactive),1.9% (inactive)
COCC(C)(c1cn(C)c2ccccc12)c1cn(C)c2ccccc12,-2.5% (inactive),-19.2% (inactive),-11.4% (inactive),-17.9% (inactive),5.05% (inactive),-10.1% (inactive)
CCCCCC(Oc1ccc(Cl)cc1Cl)C(=O)O (stereo unspecified),96.7% (active),85.6% (active),97.5% (active),93% (active),91.2% (active),93.5% (active)
C/C(=C\c1ccccc1)C(=O)c1ccccc1,-0.45% (inactive),3.85% (inactive),1.3% (inactive),-3.15% (inactive),3.45% (inactive),20% (inactive)
c1csc(-c2cc(-c3ccsc3)c(-c3cccs3)s2)c1,-46.6% (inactive),-62.7% (inactive),-33.4% (inactive),-0.1% (inactive),-1.4% (inactive),-34.3% (inactive)
CCOC(=O)N1C2c3ccccc3C3C(C21)N3C(=O)OCC (stereo unspecified),-0.3% (inactive),-12.3% (inactive),0.3% (inactive),1.95% (inactive),3.9% (inactive),-11.4% (inactive)
Clc1cc(OCC23CC4CC(CC(C4)C2)C3)nc(OCC23CC4CC(CC(C4)C2)C3)n1,-35.1% (inactive),4.6% (inactive),-18.7% (inactive),-4.8% (inactive),9% (inactive),-13.4% (inactive)
COc1c(NC(=O)c2cccc(C(=O)Nc3cccc([N+](=O)[O-])c3OC)c2)cccc1[N+](=O)[O-],-30.6% (inactive),-15.8% (inactive),-19.9% (inactive),-49.1% (inactive),-0.7% (inactive),-15.5% (inactive)
Clc1ccc(Cl)c(NNc2cc(Cl)ccc2Cl)c1,-29.1% (inactive),-45.5% (inactive),-3.9% (inactive),-0.9% (inactive),-39.5% (inactive),-34.5% (inactive)
N#Cc1c(-c2ccccc2)c(C#N)c(=O)n(N)c1N,-6.7% (inactive),-0.8% (inactive),7.35% (inactive),2.5% (inactive),23.1% (inactive),16.9% (inactive)
CC/C=C(\C)C1(CC)C(=O)NC(=O)N=C1N (stereo unspecified),-1.35% (inactive),3.55% (inactive),5.9% (inactive),4.55% (inactive),-2% (inactive),-11.9% (inactive)
O=C(O)/C=C/C(=O)Nc1ncn[nH]1,-3.55% (inactive),-24.7% (inactive),-22.9% (inactive),3.2% (inactive),-34.9% (inactive),-5.4% (inactive)
COc1cc(/C=N/N2CC(=O)N(c3cccc(Cl)c3)CC2=O)cc(OC)c1,-1.65% (inactive),5.7% (inactive),-1.6% (inactive),-12.8% (inactive),-4.65% (inactive),26.7% (inactive)
O=[N+]([O-])/C(N=Nc1ccc2ccccc2c1Br)=N/Nc1ccc2ccccc2c1Br,34.5% (inactive),5.85% (inactive),19.4% (inactive),-2.85% (inactive),-0.2% (inactive),13.2% (inactive)
COc1ccc(NC(C)=O)cc1C1CCC(=O)N1 (stereo unspecified),12.2% (inactive),7.25% (inactive),-1.65% (inactive),10.1% (inactive),-19% (inactive),-23.6% (inactive)
CCOC(=O)C1Cc2c([nH]c(=O)[nH]c2=O)OC1c1ccc(OC)cc1 (stereo unspecified),26.4% (inactive),7.1% (inactive),6.3% (inactive),19.4% (inactive),27.1% (inactive),8.5% (inactive)
CCCCNC(=O)OCC,-34.5% (inactive),-25.6% (inactive),2.4% (inactive),-26.8% (inactive),-0.35% (inactive),5.9% (inactive)

SMILES,growth inhibition [1],growth inhibition [2],growth inhibition [3],growth inhibition [4],growth inhibition [5],growth inhibition [6]
CC(=O)OC(COC(c1ccccc1)(c1ccccc1)c1ccccc1)C(OC(C)=O)C(COC(c1ccccc1)(c1ccccc1)c1ccccc1)OC(C)=O (stereo unspecified),-25.9% (inactive),-8.4% (inactive),-22.5% (inactive),-18.8% (inactive),-6.6% (inactive),-15.1% (inactive)
O=C(Nc1ccccc1Br)c1cccc([N+](=O)[O-])c1O,37.5% (inactive),35.2% (inactive),45.5% (inactive),38.2% (inactive),29.4% (inactive),37.1% (inactive)
COC1=CCC2=C(C1)C1(C)CCCC(C)(CO)C1CC2 (stereo unspecified),3.1% (inactive),18.5% (inactive),-7.9% (inactive),3.4% (inactive),14% (inactive),58.2% (inactive)
Cc1c(N)nc(C(CC(N)=O)NCC(N)C(N)=O)nc1C(=O)NC(C(=O)NC(C)C(O)C(C)C(=O)NC(C(=O)NCCc1nc(-c2nc(C(=O)NCCC[S+](C)CC(N)=O)cs2)cs1)C(C)O)C(OC1OC(CO)C(O)C(O)C1OC1OC(CO)C(O)C(OC(N)=O)C1O)c1cnc[nH]1 (stereo unspecified),63.9% (inactive),58.9% (inactive),71.7% (active),56.9% (inactive),80% (active),75.7% (active)
CC(C)(O)C(C)(O)C#CC(C)(O)C(C)(C)O (stereo unspecified),-2.65% (inactive),1.2% (inactive),1.3% (inactive),-15.2% (inactive),2.5% (inactive),6.75% (inactive)
CSC1=Nc2ccccc2N(C)c2c1c(-c1ccccc1)nn2C,34.8% (inactive),32.1% (inactive),28.8% (inactive),28.6% (inactive),43% (inactive),21.6% (inactive)
NC(=O)c1ncn(C2OC(CO)C(O)C2O)c1C(N)=O (stereo unspecified),-7.6% (inactive),-24.8% (inactive),-12.5% (inactive),-4.9% (inactive),-0.3% (inactive),-24.6% (inactive)
CCc1ccccc1NC(=O)C1=C(C)NC(C)=C(C(=O)Nc2ccccc2CC)C1c1ccc2c(c1)OCO2,-9.35% (inactive),3.6% (inactive),-2.4% (inactive),-7.8% (inactive),-0.75% (inactive),-4% (inactive)
N=c1oc2ccccc2cc1-c1nc2ccccc2c(=O)[nH]1,-1.75% (inactive),-3.25% (inactive),4.5% (inactive),11.7% (inactive),-13.4% (inactive),17.3% (inactive)
NNc1nnc(Cl)c2c1ncn2Cc1ccccc1,-16.9% (inactive),-7.45% (inactive),23.1% (inactive),-21.4% (inactive),2.75% (inactive),20.6% (inactive)
NN(CC(=O)O)CC(=O)O,18.8% (inactive),-2.8% (inactive),2% (inactive),4.75% (inactive),29.1% (inactive),20.9% (inactive)
CCCc1cc(=O)oc2c3c(c4c(c12)OC(C)(C)C=C4)O[C@H](C)[C@@H](C)C3O (stereo partly specified),-6.25% (inactive),9.3% (inactive),-1.45% (inactive),-1.5% (inactive),11.3% (inactive),-3.4% (inactive)
CNC(=O)OCc1c(COC(=O)NC)c2n(c1C)CSC2,4.95% (inactive),-14.4% (inactive),-11.3% (inactive),-7.9% (inactive),-5.45% (inactive),2% (inactive)
O=C(NCCO)Nc1ccc2c(c1)OCCOCCOCCOCCO2,-0.95% (inactive),4.8% (inactive),-2.65% (inactive),14.1% (inactive),1.75% (inactive),5.9% (inactive)
CCOc1ccc(N)c([N+](=O)[O-])c1,4.65% (inactive),21.9% (inactive),22.9% (inactive),-34.4% (inactive),-7.75% (inactive),3.1% (inactive)
C=Cn1c([N+](=O)[O-])cnc1/C=C/c1ccc(C(=O)OCCN2CCOCC2)cc1,68.8% (inactive),16.4% (inactive),78.3% (active),34.9% (inactive),-10.2% (inactive),53% (inactive)
NC1=NN(S(=O)(=O)c2ccc(Cl)cc2)CC1,-14.7% (inactive),-6.25% (inactive),-8.75% (inactive),-21.7% (inactive),-3.3% (inactive),5.95% (inactive)
CCOC(=O)C1=C(O)CSC1=Nc1ccccc1,-16.3% (inactive),5.6% (inactive),-12.8% (inactive),-9.3% (inactive),-1.7% (inactive),22.9% (inactive)
